Where “and” joins values, the source holds several entries; their conditions need not be identical. Equal entries are not always repeated. Compounds without any hit were thinned out: in the full panel of roughly 83,000, 20% have a hit.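 Growth was measured after 48 h exposure to one concentration of compound in 96-well plates. Values under 10 count as active.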 Unmarked numbers belong to inactive results. Calls of active or inactive are those of the source.
Assays:
Assay in all cases: NCI-60 one-dose screen, 48 h (100 = growth as untreated, 0 = no growth, -100 = all killed)
Conditions in all cases: 10 µM unless noted
HCT-15 colon = test system: HCT-15 colon
HT29 colon = test system: HT29 colon
SNB-75 CNS = test system: SNB-75 CNS
SNB-19 CNS = test system: SNB-19 CNS
U251 CNS = test system: U251 CNS
SK-MEL-5 melanoma = test system: SK-MEL-5 melanoma
UACC-62 melanoma = test system: UACC-62 melanoma
LOX IMVI melanoma = test system: LOX IMVI melanoma
SK-MEL-28 melanoma = test system: SK-MEL-28 melanoma
PC-3 prostate = test system: PC-3 prostate

| SMILES | growth (HCT-15 colon) | growth (HT29 colon) | growth (SNB-75 CNS) | growth (SNB-19 CNS) | growth (U251 CNS) | growth (SK-MEL-5 melanoma) | growth (UACC-62 melanoma) | growth (LOX IMVI melanoma) | growth (SK-MEL-28 melanoma) | growth (PC-3 prostate) |
| --- | --- | --- | --- | --- | --- | --- | --- | --- | --- | --- |
| c1cc(NCCCCN2CCOCC2)c2ccc3c(ccc4c(NCCN5CCOCC5)ccnc43)c2n1 | 70.7% | 83.1% | 86.8% | 68.2% | 92.4% | 98.7% | 98.9% | 45.9% | 94% | – |
| CC/C(=C(/c1ccc(Cl)cc1)c1ccc(OCCN2CCOCC2)cc1)c1ccccc1 | 94.1% | 75.6% | 105% | 98.6% | 93.6% | 108% | 88.2% | 108% | 98.8% | – |
| CCC(=O)Oc1cc(Cl)c(Cl)cc1Cl | 103% | 103% | 89.6% | 113% | 98.1% | 105% | 108% | 105% | 104% | – |
| COc1ccc(Cn2cc(C(=O)Nc3cccnc3Nc3ccccc3)nn2)cc1 | 94.8% | 106% | 89.2% | 93.3% | 99.5% | 90.2% | 83.2% | 92% | 113% | – |
| COc1ccc(C/C(C)=C(/c2ccc(OCCN3CCCC3)cc2)c2ccc(OC(=O)NCc3ccccc3)cc2)cc1 | 61.4% | 18.6% | 71.1% | 85.6% | 67.1% | 77.8% | 84.8% | 84.4% | 84.7% | – |
| COc1ccc(/C=C2\COc3ccc(O)c(O)c3C2=O)c(OC)c1OC | 1.33% (active) | 44.7% | 37.9% | 28.2% | 14.4% | 35.5% | -56.9% (active) | 0.166% (active) | 58% | – |
| CC1=CC=C(NC(=O)/C=C/c2ccccc2)CC1Nc1nccc(-c2cccnc2)n1 (stereo not given) | 14.6% | 13.6% | 8.46% (active) | 66.8% | 38.1% | -42.9% (active) | 37.9% | 41.3% | 35.3% | – |
| CN(C)c1ccc2nc3ccc(=O)cc-3sc2c1 | 36.2% and 37.2% | 39.9% and 40.7% | 94.9% and 36.7% | 55.8% and 45.9% | 21.2% and 33.3% | -94.8% (active) and -89.9% (active) | 32.5% and 32.9% | 5.56% (active) and 5.52% (active) | 77.6% and 63% | – |
| CCN(CC)/C([O-])=c1\cccc\c1=C1\N=C(c2ccccc2)N=C1[n+]1ccc(-c2ccccc2)cc1 | 101% | 106% | 93.7% | 99.5% | 97.7% | 93.8% | 93.6% | 91.6% | 106% | – |
| Nc1[nH]nc(Nc2ccccc2)c1-c1nc2ccccc2s1 | 11.1% | 58.5% | 44.2% | 34% | 22% | 57.6% | 27.2% | -79.1% (active) | 35.4% | – |
| Cc1ccc2c(c1)C(C)Cc1c(ncnc1-n1cnc3cc(C)ccc31)N2C (stereo not given) | 12.3% | -10.3% (active) | 60.3% | 37.8% | 6.82% (active) | -24.2% (active) | 30.6% | 25.7% | 53.1% | – |
| O=C(N=Nc1c(O)[nH]c2ccccc12)Nc1ccccc1Cl | 68.1% | 101% | 82% | 91.1% | 92.2% | 87.6% | 78.8% | 96.5% | 105% | – |
| CC(=O)N1N=C(c2ccc(Nc3nc(Nc4ccc(F)cc4)nc(Nc4ccc(F)cc4)n3)cc2)CC1c1ccccc1 (stereo not given) | 89.3% | 96.3% | 80.1% | 77.3% | 85.5% | 69.6% | 95.4% | 103% | 97.5% | – |
| CC(=NCc1ccccc1)c1ccc(O)cc1O | 101% | 104% | 83.2% | 103% | 101% | 95% | 88.1% | 94.1% | 103% | – |
| NC(=O)c1c(NC(=O)/C=C/c2cccs2)sc2c1CCC(=O)C2 | 13.1% | 15.8% | 56.5% | 64.5% | 22.2% | 24.4% | 16.9% | 18.4% | 41.8% | 13.4% |
| [2H]C([2H])([2H])Oc1cc(F)ccc1/C=C/C(=O)/C=C(/C=C/c1ccc(F)cc1OC([2H])([2H])[2H])OB(F)F | 25.3% | 32.4% | 81.1% | 56.9% | 31.7% | 30.6% | 20.9% | 2.12% (active) | 29.5% | – |
| COc1cc(CNC(=O)CCCC/C=C/C(C)C)ccc1O | 104% and 96.9% | 104% | 93% and 100% | 90.9% and 104% | 101% and 98% | 97.8% and 97.5% | 96.6% and 104% | 89% and 86.9% | 116% and 112% | – |
| Cc1ccc(C(=O)Nc2ccc(CN3CCN(C)CC3)c(C(F)(F)F)c2)cc1C#Cc1cnc(N)cc1C#N | -69.8% (active) | – | -81.1% (active) | 3.23% (active) | -73.6% (active) | -86.5% (active) | -38.5% (active) | -90.1% (active) | -83.3% (active) | – |
| CC(=O)N1N=C(c2ccc(Nc3nc(Nc4ccc(F)cc4)nc(Nc4ccc(Cl)cc4)n3)cc2)CC1c1ccc(N(C)C)cc1 (stereo not given) | 38.4% | – | 40.3% | 59.2% | 53.7% | 32.4% | 35.2% | 63.1% | 60% | – |
| CN1CCCc2cc(/C=C3\SC(=S)N(C(Cc4ccc(O)cc4)C(=O)O)C3=O)ccc21 (stereo not given) | 101% | – | 89.9% | 92.2% | 94.7% | 100% | 93.6% | 93.8% | 113% | 101% |
| COc1ccc(C(c2cc(OC)c(OC)c(OC)c2)n2ccnc2)cc1O (stereo not given) | 7.7% (active) | – | 56.7% | 30.5% | 15.5% | -12.9% (active) | 36.5% | 25.7% | 62.9% | 20.7% |
| CC/C(=C(/c1ccc(O)cc1)c1ccc(OCCN2CCCCCC2)cc1)c1ccc(Cl)cc1 | 31.5% | – | 88.7% | 80.2% | 50.7% | 67% | 83.2% | 67.7% | 58.5% | 27.8% |
| Nc1n[nH]c2cccc(C#Cc3cccc(C(=O)Nc4ccc(CN5CCOCC5)c(C(F)(F)F)c4)c3)c12 | 22.5% | – | 52.9% | 75.2% | 40.3% | 17.5% | 5.89% (active) | 6.76% (active) | 14.5% | 29.5% |
| C#CCn1cnc2cnc(Nc3cccc(NC(=O)CCl)c3)nc21 | 6.26% [6.25 µM] (active) | – | -28.7% [6.25 µM] (active) | 11.5% [6.25 µM] | -49.2% [6.25 µM] (active) | -59.4% [6.25 µM] (active) | -23.1% [6.25 µM] (active) | -48.6% [6.25 µM] (active) | 14.5% [6.25 µM] | 18.9% [6.25 µM] |

— PubChem BioAssay (NCI)
